Where “and” joins values, the source holds several entries; their conditions need not be identical. Identical values can stand only once. A structure can be active in one record and inactive in another. Calls of active or inactive are those of the source.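 The calls were made as follows, unless noted: active = compounds whose cell count with miR-34 switched on is under 0.7 times the count with it off; inactive = the rest.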
Key:
[1] = circadian clock period modulators, cell-based, LOPAC library, luminescence reporter (AID 2774; call rule not given here;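 also: values are relative to mean of DMSO wells on each plate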); details: circadian reporter cells, at 7 µM, actives lie on both sides
[2] = tested on: Hepatitis C virus NS3 helicase; assay: HCV NS3 helicase inhibitors, primary screen, biochemical, fluorescence polarization, LOPAC1280 library (AID 687035; in the data active = inhibition above about 37%); details: Purified HCV NS3 helicase, Cy5-dT15 ssDNA binding fluorescence polarization; stronger effect = higher value; concentration not given here
[3] = Cy5 fluorescence quenching or enhancement artefacts, artefact control for HCV NS3 helicase inhibitor project, biochemical, LOPAC1280 (AID 687037; call rule not given here); details: Cy5-DNA-NS3h complex fluorescence interference counterscreen
[4] = sensitizers of A549 cells to miR-34 induction, primary screen, imaging, A549 dox-inducible miR-34, nuclei and caspase counts (AID 1347080); details: A549 miR-34 inducible, Hoechst nuclei count, 48 h
[5] = phospholipid biosynthesis inhibitors in animal cells, primary screen, cell-based, LOPAC library, screen 4 (AID 1347384; call rule not given here); details: phospholipid biosynthesis inhibition screen, at 10 µM
[6] = survival rescue of mitochondrial mutant cells in low glucose, primary screen, MELAS cybrids, Rieske KO mouse fibroblasts, CellTiter-Glo (AID 1508586;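 active = mean z-score across replicates of 1.96 or higher in either the MELAS or the Rieske mutant cell line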;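 also: z relative to plate mean and SD of compound and empty wells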)
[7] = viability rescue of complex I mutant cybrids, primary screen, cell-based, galactose medium, ATP luminescence (AID 1645843;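 active = z-score of at least 1.8 in each of two replicates, scored against plate mean and spread of sample wells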;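 also: positive z means more ATP and so rescue of galactose-driven cybrid death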); details: complex I mutant cybrid cells, 72 h, stronger effect = higher value
[8] = liver-stage malaria parasite growth inhibition, primary screen, cell-based, HepG2, luciferase luminescence, HepG2 viability (AID 624349; in the data active = parasite load remaining mostly below about 12%, no sharp cut-off; inactive = mostly above about 10%;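 also: 100% = mean of DMSO negative control wells on the same plate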); details: P. berghei liver stage in HepG2, luciferase luminescence, concentration not given here; parasite load remaining: stronger effect = lower value; viability: measured here: HepG2 viability without parasites
[9] = molecular target: NAD(+) hydrolase SARM1 (Homo sapiens) (UniProt Q6SZW1); assay: SARM1 TIR NADase inhibitors, cell lysate, NAD-Glo luminescence (AID 1508614;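 active = compound whose remaining NAD level is above about 45 nM, limit read from the data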;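 also: higher remaining NAD means stronger inhibition of SARM1 NADase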); details: SAM-TIR HEK293T lysate NADase, at 1 µM, stronger effect = higher value
[10] = molecular target: Mitogen-activated protein kinase 7 (Homo sapiens) (UniProt Q13164); assay: ERK5 transactivation activators in reporter cells, primary screen, cell-based, HTS (AID 1508626;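 active = luciferase signal above three times the same-plate solvent-only control wells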;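 also: luciferase driven by Gal4-ERK5 fusion binding five Gal4 sites before minimal TATA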); details: HeLa Gal4-ERK5 transactivation, 18 h, at 5 µM, stronger effect = higher value
[11] = stronger effect = lower value, cell number ratio, induced over uninduced
[12] = measured here: relative caspase fold change +Dox/-Dox
[13] = measured here: total cells with miR-34 induction, stronger effect = lower value
[14] = measured here: total cells without miR-34 induction
[15] = MELAS cybrid survival, CellTiter-Glo 48 h, stronger effect = higher value
[16] = Rieske KO mouse fibroblast survival, CellTiter-Glo 72 h

Sequence of NAD(+) hydrolase SARM1 (Homo sapiens) (Q6SZW1 whole entry, looked up, the tested form may be a part): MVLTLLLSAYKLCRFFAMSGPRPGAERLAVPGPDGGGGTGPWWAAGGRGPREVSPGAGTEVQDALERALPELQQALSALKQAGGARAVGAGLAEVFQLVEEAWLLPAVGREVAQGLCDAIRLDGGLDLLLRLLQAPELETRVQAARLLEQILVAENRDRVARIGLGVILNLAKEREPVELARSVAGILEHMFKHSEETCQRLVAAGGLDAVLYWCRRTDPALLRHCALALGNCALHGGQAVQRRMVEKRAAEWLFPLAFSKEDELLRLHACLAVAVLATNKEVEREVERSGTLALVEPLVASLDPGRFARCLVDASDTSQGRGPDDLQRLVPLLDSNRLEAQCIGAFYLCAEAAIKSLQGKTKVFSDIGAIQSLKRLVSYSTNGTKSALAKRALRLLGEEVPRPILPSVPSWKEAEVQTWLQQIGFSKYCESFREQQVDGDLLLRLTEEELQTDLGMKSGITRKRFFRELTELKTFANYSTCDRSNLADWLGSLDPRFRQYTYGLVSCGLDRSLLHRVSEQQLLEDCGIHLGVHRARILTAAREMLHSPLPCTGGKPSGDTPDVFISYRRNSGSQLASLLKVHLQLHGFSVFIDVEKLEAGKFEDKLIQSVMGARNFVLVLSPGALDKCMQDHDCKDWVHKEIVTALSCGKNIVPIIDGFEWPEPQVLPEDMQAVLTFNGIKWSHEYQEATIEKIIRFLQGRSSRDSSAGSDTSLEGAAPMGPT
Sequence of Mitogen-activated protein kinase 7 (Homo sapiens) (Q13164 whole entry, looked up, the tested form may be a part): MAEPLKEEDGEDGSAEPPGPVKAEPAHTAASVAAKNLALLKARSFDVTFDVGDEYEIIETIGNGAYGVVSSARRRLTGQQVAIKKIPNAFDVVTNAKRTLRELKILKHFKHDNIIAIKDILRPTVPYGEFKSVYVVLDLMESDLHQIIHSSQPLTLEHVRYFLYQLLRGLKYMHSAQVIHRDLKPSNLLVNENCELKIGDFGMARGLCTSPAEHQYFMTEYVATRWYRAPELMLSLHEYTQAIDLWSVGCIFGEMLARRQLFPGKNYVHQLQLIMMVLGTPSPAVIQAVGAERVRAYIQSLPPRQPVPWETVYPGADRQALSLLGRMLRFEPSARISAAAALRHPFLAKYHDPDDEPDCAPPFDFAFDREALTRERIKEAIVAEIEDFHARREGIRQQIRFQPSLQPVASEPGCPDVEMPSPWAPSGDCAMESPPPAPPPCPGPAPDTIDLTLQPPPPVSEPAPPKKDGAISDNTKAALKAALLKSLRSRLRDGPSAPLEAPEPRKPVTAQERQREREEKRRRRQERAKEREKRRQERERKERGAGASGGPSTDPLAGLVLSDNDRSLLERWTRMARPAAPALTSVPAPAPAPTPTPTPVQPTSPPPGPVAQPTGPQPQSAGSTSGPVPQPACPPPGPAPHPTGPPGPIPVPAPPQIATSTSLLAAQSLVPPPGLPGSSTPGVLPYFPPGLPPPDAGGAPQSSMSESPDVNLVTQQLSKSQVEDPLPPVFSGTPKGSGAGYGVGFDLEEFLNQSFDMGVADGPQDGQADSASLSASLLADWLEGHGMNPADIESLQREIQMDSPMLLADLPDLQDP

Compound: CC(C)(C)NCC(O)COc1nsnc1N1CCOCC1 (stereo not drawn)
- period change [1]: -0.09 h (inactive)
- inhibition [2]: -2% (inactive)
- fluorescence ratio (interference) [3]: 1 (inactive)
- fold change [4, 11]: 0.926 (inactive) and 0.855 (inactive)
- fold change [4, 12]: 1.26 and 0.99
- cell count [4, 13]: 9690 and 8250
- cell count [4, 14]: 10500 and 9640
- outcome [5]: inactive
- z-score [6, 15]: -0.232 (inactive)
- z-score [6, 16]: -0.152
- z-score [7]: 0.22 (inactive)

Compound: O=C1c2c(O)cc(O)cc2OC(c2ccc(O)c(O)c2)C1O (stereo not drawn)
- period change [1]: -0.11 h (inactive)
- inhibition [2]: -3% (inactive)
- fluorescence ratio (interference) [3]: 1 (inactive)
- outcome [5]: inactive
- z-score [6, 15]: -0.361 (inactive)
- z-score [6, 16]: 0.683
- z-score [7]: 0.265 (inactive) and -0.07 (inactive) and 0.43 (inactive)

Compound: O=[N+]([O-])c1ccc2c(c1)S(=O)(=O)C=C2
- inhibition [2]: -2% (inactive)
- fluorescence ratio (interference) [3]: 1 (inactive)
- fold change [4, 11]: 0.698 (active) and 1.19 (inactive)
- fold change [4, 12]: 0.963 and 0.522
- cell count [4, 13]: 598 and 1740
- cell count [4, 14]: 856 and 1460
- outcome [5]: inactive
- z-score [6, 15]: 3.07 (active)
- z-score [6, 16]: -0.336
- z-score [7]: -1.38 (inactive)

Compound: O=C(O)C=Cc1ccc(Cn2ccnc2)cc1
- fold change [4, 11]: 0.955 (inactive) and 0.883 (inactive) and 0.902 (inactive)
- fold change [4, 12]: 1.3 and 1.43 and 0.779
- cell count [4, 13]: 9560 and 7820 and 10000
- cell count [4, 14]: 10000 and 8860 and 11100
- z-score [6, 15]: -0.304 (inactive) and -0.385 (inactive)
- z-score [6, 16]: 0.761 and 0.973
- z-score [7]: 0.575 (inactive)

Compound: CC[C@H](C)[C@H]1O[C@]2(CC[C@@H]1C)C[C@@H]1C[C@@H](C/C=C(\C)[C@@H](O[C@H]3C[C@H](OC)[C@@H](O[C@H]4C[C@H](OC)[C@@H](O)[C@H](C)O4)[C@H](C)O3)[C@@H](C)/C=C/C=C3\CO[C@@H]4[C@H](O)C(C)=C[C@@H](C(=O)O1)[C@]34O)O2
- parasite load remaining [8]: 26.5% (inactive) and 28.8% (inactive)
- viability [8]: 44.6% and 96.5%
- fold change [4, 11]: 0.862 (inactive) and 0.935 (inactive)
- fold change [4, 12]: 0.479 and 1.24
- cell count [4, 13]: 6180 and 7180
- cell count [4, 14]: 7170 and 7680
- z-score [6, 15]: -1.97 (inactive) and -0.0039 (inactive)
- z-score [6, 16]: 0.878 and -0.186
- remaining NAD [9]: 10 nM (inactive)
- luciferase signal [10]: 44 AU (inactive)
- z-score [7]: -1.77 (inactive)

Compound: CCC(CO)Nc1nc(NCc2ccccc2)c2ncn(C(C)C)c2n1 (stereo not drawn)
- period change [1]: 1.22 h (active)
- inhibition [2]: 0% (inactive)
- fluorescence ratio (interference) [3]: 1 (inactive)
- fold change [4, 11]: 1.36 (inactive) and 0.915 (inactive)
- fold change [4, 12]: 0.998 and 1.15
- cell count [4, 13]: 1560 and 4690
- cell count [4, 14]: 1150 and 5130
- outcome [5]: inactive
- z-score [6, 15]: -0.381 (inactive)
- z-score [6, 16]: 0.0764
- z-score [7]: -0.51 (inactive)

Compound: COc1ccc2cc(C(C)C(=O)O)ccc2c1 (stereo not drawn)
- parasite load remaining [8]: 40.8% (inactive)
- viability [8]: 47.4%
- fold change [4, 11]: 0.873 (inactive) and 1.59 (inactive) and 0.829 (inactive)
- fold change [4, 12]: 1.19 and 0.614 and 0.98
- cell count [4, 13]: 8070 and 7920 and 7570
- cell count [4, 14]: 9240 and 4980 and 9130
- z-score [6, 15]: -0.171 (inactive) and 0.614 (inactive)
- z-score [6, 16]: 0.627 and 0.253
- z-score [7]: 0.575 (inactive)

Compound: CCOC(=O)C(CCc1ccccc1)NC1CCc2ccccc2N(CC(=O)O)C1=O (stereo not drawn)
- fold change [4, 11]: 0.901 (inactive) and 0.923 (inactive) and 1.08 (inactive)
- fold change [4, 12]: 1.61 and 0.619 and 0.514
- cell count [4, 13]: 9200 and 8490 and 8200
- cell count [4, 14]: 10200 and 9200 and 7620
- z-score [6, 15]: 0.349 (inactive) and -0.387 (inactive)
- z-score [6, 16]: -0.629 and -0.0664
- z-score [7]: 0.855 (inactive) and 0.665 (inactive)

— PubChem BioAssay
